Unmarked numbers belong to inactive results. Results filed as inconclusive are left out. Where a call stands in place of a potency, no number is given. Active and inactive are the calls of the source. Calls follow the shape of the dose curve; as a rule, active = well fitted curve in the direction sought with a large enough effect; inconclusive = small, poorly fitted or top-dose-only effect, or another doubt; inactive = no such curve, though single readings can be large; an effect the other way counts as inactive or inconclusive. Where a SMILES comes first, the peptide text is derived from it. The star is where a group is joined. AFC = O=c1cc(C(F)(F)F)c2ccc(N*)cc2o1
How the values were obtained:
[1] = molecular target: Phospholipid hydroperoxide glutathione peroxidase GPX4 (Homo sapiens) (UniProt P36969); experiment: Primary qHTS Assay for Inhibitors of Recombinant Selenoprotein Glutathione Peroxidase 4 (GPX4) (AID 1845192); also: nearly all actives have a fitted effect of over 65% in size; also: potency is read from the fitted curve at half-maximal effect; as to activity change, negative = inhibition: series mostly up to about 50 µM
Chain of Phospholipid hydroperoxide glutathione peroxidase GPX4 (Homo sapiens) (P36969 whole entry, looked up): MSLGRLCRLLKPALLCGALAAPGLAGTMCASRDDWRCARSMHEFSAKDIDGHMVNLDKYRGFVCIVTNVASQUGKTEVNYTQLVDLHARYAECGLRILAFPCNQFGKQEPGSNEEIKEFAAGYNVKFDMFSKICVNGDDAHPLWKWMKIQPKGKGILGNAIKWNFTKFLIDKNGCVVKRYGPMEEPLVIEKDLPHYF
Method in brief: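 GR-coupled assay: recombinant GPX4 preincubated 30 min with compound at room temperature; final 200 nM GPX4, 1 mM GSH, 0.5 mM cumene hydroperoxide, 0.5 mM NADPH, 100 nM GR, 0.01% BSA, pH 7.5 Tris. NADPH fluorescence (340/450 nm) read at 0 and 15 min.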

[2] = molecular target: Luciferin 4-monooxygenase (Photinus pyralis) (UniProt P08659); experiment: Primary firefly luciferase (FLuc) qHTS assay for identification of artifact compounds. (AID 1845220); also: nearly all actives have a fitted effect of over 60% in size; as to activity change, negative = inhibition: series mostly up to about 54 µM
Method in brief: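 Titrated compounds were incubated 15 min at RT, protected from light, with luciferin and ATP at 10 uM; reaction started with 10 nM FLuc, luminescence imaged at 5 min, and concentration-response fitted by Hill equation.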

[3] = Primary fluorescence-based thiol-reactive (MSTI) qHTS assay for identification of artifact compounds. (AID 1845221); also: nearly all actives have a fitted effect of over 65% in size; also: potency is read from the fitted curve at half-maximal effect;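 as to activity change, negative = thiol reactive: series mostly up to about 54 µM; thiol-reactive compounds lower the probe fluorescence signal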
Method in brief: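 A multi-concentration qHTS design tested compounds against 4 uM MSTI, pH 7.4 phosphate-buffered saline. Plates were protected from light for 1 h at room temperature before imaging fluorescence.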

[4] = system: Nanoluciferase (engineered Oplophorus gracilirostris luciferase); experiment: Primary Nanoluciferase (NLuc) qHTS assay for identification of artifact compounds. (AID 1845222);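 also: NLuc secreted into diluted conditioned medium of S16 cells; series mostly up to about 54 µM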
Method in brief: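 qHTS format, against NLuc in S16 cell-conditioned medium. Nano-Glo substrate 1:100 was added after 15 min at room temperature. Luminescence was taken after a further 5 min.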

[5] = Primary redox qHTS assay for identification of artifact compounds. (AID 1845223)
Method in brief: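 Amplex Red (25 uM) and HRP (250 mU/mL) in HBSS, with compounds for 15 min, then 250 uM DTT for 30 min, room temperature, dark. Fluorescence 525/598 nm read; normalized to DMSO and 10 uM DA3003; Hill fit.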

SMILES | Potency [1] | Potency [2] | Potency [3] | Potency [4] | Potency [5] | activity change, negative = inhibition [2] | activity change, negative = thiol reactive [3] | activity, negative = inhibition [4] | redox activity (% of DA3003) [5] | outcome [2]
C=C1CCC2C(C)(C)CC(=O)CC2(C)C1CCC(C)CCOC(C)=O (stereo not given) | inactive | inactive | inactive | inactive | inactive | – | – | – | – | –
CC1CCC2(NC1)OC1C(=O)C3C4CCC5CC(O[C@@H]6O[C@H](CO)[C@@H](O)[C@H](O)[C@H]6O[C@@H]6O[C@@H](C)[C@H](O)[C@@H](O)[C@H]6O)CCC5(C)C4CCC3(C)C1C2C (stereo not given in full) | inactive | inactive | inactive | inactive | inactive | – | – | – | – | –
O=C(O)c1n[nH]c2c1C[C@H]1C[C@@H]21 | inactive | inactive | inactive | inactive | inactive | – | – | – | – | –
COC(=O)c1ccc(O[C@@H]2O[C@H](CO)[C@@H](O)[C@H](O)[C@H]2O)c(OC)c1 | inactive | inactive | 16.5 µM (active) | inactive | inactive | – | – | – | – | –
COc1ccccc1-n1c(SCC(=O)Nc2nc3ccc(C)cc3s2)nc2c(c1=O)SCC2 | inactive | inactive | inactive | inactive | inactive | – | – | – | – | –
Cn1ccnc1CCOC(c1cc2nccc(C(=O)O)c2[nH]1)c1ccccc1Cl (stereo not given) | inactive | inactive | inactive | inactive | inactive | – | – | – | – | –
C[C@@H]1C(=O)O[C@H]2CC34[C@H]5C[C@@H](C(C)(C)C)C36[C@@H](OC(=O)[C@@H]6O)O[C@@]4(C(=O)O5)[C@]21O (stereo not given in full) | inactive | inactive | inactive | inactive | inactive | – | – | – | – | –
OC[C@H]1O[C@@H](OC(CCCCc2ccc(O)cc2)CCc2ccc(O)cc2)[C@H](O[C@@H]2OC[C@](O)(CO)[C@H]2O)[C@@H](O)[C@@H]1O (stereo not given in full) | inactive | inactive | inactive | inactive | inactive | – | – | – | – | –
CC1(CO)CC[C@]2(C(=O)O[C@@H]3O[C@H](CO)[C@@H](O)[C@H](O)[C@H]3O)CC[C@]3(C)C(=CCC4[C@@]5(C)CC[C@H](O[C@@H]6O[C@H](C(=O)O)[C@@H](O)[C@H](O)[C@H]6O)C(C)(C)C5CC[C@]43C)C2C1 (stereo not given in full) | inactive | – | – | – | – | -2.66% [at 11.6 µM] | -2.52% [at 11.5 µM] | 2.96% [at 11.6 µM] | 19.9% [at 11.5 µM] | –
COC1CC(=O)C23C(=O)NC(CC(C)C)C2C(C)C(C)=CC3/C=C(\C)CCC1O (stereo not given) | inactive | inactive | inactive | inactive | inactive | – | – | – | – | –
COCC(=O)N1CCc2cc(-c3csc(NC(=O)c4cc(OC)cc(OC)c4)n3)ccc21 | inactive | inactive | inactive | inactive | inactive | – | – | – | – | –
CC(=O)N[C@@H](CC(C)C)C(=O)N[C@@H](CCC(=O)O)C(=O)N[C@@H](CCC(=O)O)C(=O)N[C@@H](CC(=O)O)C(=O)Nc1ccc2c(C(F)(F)F)cc(=O)oc2c1 (Ac-LEED-{AFC}) | 20.2 µM (active) | inactive | inactive | inactive | inactive | – | – | – | – | –
CC1=C(C)C(=O)OC(C(C)C2C(O)CC3C4C5OC5C5(O)CC(OC6OC(CO)C(O)C(O)C6O)CC(O)C5(C)C4CCC32C)C1 (stereo not given) | inactive | inactive | inactive | inactive | inactive | – | – | – | – | –
CC(=O)OC[C@@]12[C@H](O)C[C@]3(C)C(=CCC4[C@@]5(C)CC[C@H](O[C@@H]6O[C@H](C(=O)O)[C@@H](O[C@@H]7O[C@H](CO)[C@@H](O)[C@H](O)[C@H]7O)[C@H](O)[C@H]6O[C@@H]6O[C@H](CO)[C@@H](O)[C@H](O)[C@H]6O)[C@](C)(CO)C5CC[C@]43C)[C@@H]1CC(C)(C)[C@@H](OC(C)=O)[C@@H]2O (stereo not given in full) | inactive | – | – | – | – | – | 182% [at 11.5 µM] | 3.06% [at 11.6 µM] | 7.21% [at 11.5 µM] | inactive [at 11.6 µM]
C=C1CC[C@H]2[C@@](C)(CCC[C@@]2(C)C(=O)O)[C@@H]1CCC(C)CCO (stereo not given in full) | inactive | inactive | inactive | inactive | inactive | – | – | – | – | –
COC(=O)[C@]12C(=O)C(C)=C(O)[C@@]1(C)C(C)=CC1[C@@]34CC[C@@H](OC(C)=O)C(C)(C)C3[C@H](C[C@]12C)OC4=O (stereo not given in full) | inactive | inactive | inactive | inactive | inactive | – | – | – | – | –
C[C@@H]1O[C@@H](O[C@H]2[C@H](OC(=O)C34CCC(C)(C)CC3C3=CCC5C6(C)CC(O)C(O[C@@H]7O[C@H](CO)[C@@H](O)[C@H](O)[C@H]7O)C(C)(C(=O)O)C6CCC5(C)C3(CO)CC4)O[C@H](C)[C@H](O)[C@@H]2O)[C@H](O)[C@H](O)[C@H]1O[C@@H]1OC[C@@H](O)[C@H](O)[C@H]1O (stereo not given in full) | inactive | – | – | – | – | – | 89.3% [at 11.5 µM] | 2.8% [at 11.6 µM] | 9.03% [at 11.5 µM] | inactive [at 11.6 µM]
CC(C)=CCCC1(C)Oc2cc3c(c4c2C2C(O4)C(C)(O)CCC21)CN(C(CCC(=O)O)C(=O)O)C3=O (stereo not given) | inactive | inactive | inactive | inactive | inactive | – | – | – | – | –
CC(=O)OC[C@@]12[C@@H](OC(C)=O)C[C@@H](C)[C@](C)([C@@H]3C[C@H]4C=CO[C@H]4O3)[C@H]1CCC[C@]21CO1 | inactive | inactive | inactive | inactive | inactive | – | – | – | – | –
CC(C)N(C[C@H]1O[C@@H](n2cnc3c(N)ncnc32)[C@H](O)[C@@H]1O)C1CC(CCc2nc3ccc(C(C)(C)C)cc3[nH]2)C1 (stereo not given in full) | inactive | inactive | inactive | inactive | inactive | – | – | – | – | –
COc1c2c(c(C)c3c1C(=O)OC3)O[C@@]1(C)C[C@@H](O)[C@]34O[C@](OC)(CC[C@]3(C)[C@H]1C2)OC4(C)C | inactive | inactive | inactive | inactive | inactive | – | – | – | – | –

— PubChem BioAssay (NCATS)
